# Gli-Sufu block: Gli-Sufu pathway antagonists, primary screen, luciferase luminescence, Sufu-KO-LIGHT cells, uHTS; Sufu-KO-LIGHT fibroblasts, Gli luciferase reporter luminescence; inhibition, % at 5 µM; 340,000 tested, 0.74% active; AID 588413, 2011;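 active means inhibition above about 55%, limit read from the data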;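 further: 0% = DMSO-treated cells and 100% = wells with medium but no cells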
# LRH-1 inv ag: LRH-1 (NR5A2) inverse agonists, primary screen, cell-based, luminescence, HEK293T, StAR-luciferase reporter. Nuclear receptor subfamily 5 group A member 2 (Homo sapiens), O00482. LRH-1 transfected, 24 h. inhibition, % at 3.6 µM. 360,000 tested, 0.13% active. AID 602396, 2012;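 active means inhibition above the mean inhibition of all tested compounds plus 3 SD, cut at about 73% in these data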;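 further: 0% = DMSO wells and 100% = reporter-only cells lacking LRH-1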
# Target sequence (O00482 whole entry, looked up): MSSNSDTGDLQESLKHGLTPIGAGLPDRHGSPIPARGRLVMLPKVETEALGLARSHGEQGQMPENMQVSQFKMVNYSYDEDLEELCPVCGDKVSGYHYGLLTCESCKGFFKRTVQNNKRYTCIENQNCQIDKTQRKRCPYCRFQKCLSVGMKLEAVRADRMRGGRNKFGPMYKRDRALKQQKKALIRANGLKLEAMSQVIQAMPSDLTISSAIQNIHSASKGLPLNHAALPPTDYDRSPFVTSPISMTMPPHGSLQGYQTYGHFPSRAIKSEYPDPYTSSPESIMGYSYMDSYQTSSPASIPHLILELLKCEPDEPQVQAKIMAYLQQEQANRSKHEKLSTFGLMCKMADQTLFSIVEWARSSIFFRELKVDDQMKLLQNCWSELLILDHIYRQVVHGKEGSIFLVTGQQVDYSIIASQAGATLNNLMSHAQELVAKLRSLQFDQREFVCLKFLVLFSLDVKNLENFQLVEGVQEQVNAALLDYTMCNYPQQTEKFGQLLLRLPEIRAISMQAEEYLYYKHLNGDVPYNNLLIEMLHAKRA
# SRC2 inh: inhibition of GAL4-SRC2 driven luciferase reporter, primary screen, SRC2 inhibitor project, cell-based, luminescence; 370,000 tested, 0.17% active; Nuclear receptor coactivator 2 (Homo sapiens), Q15596; HEK293 GAL4-SRC2 luciferase reporter; inhibition, % at 9 µM; AID 651957, 2012;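 active means inhibition above the mean inhibition of all tested compounds plus 3 SD, set per campaign, cut at about 52% in these data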;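 further: 0% = DMSO treated cells and 100% = cells given Gossypol at 36 µM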
# SRC3 inh: SRC3 coactivator transcriptional activity inhibitors, primary screen, cell-based, luminescence | Nuclear receptor coactivator 3 (Homo sapiens), Q9Y6Q9 | HEK293 GAL4-SRC3 luciferase reporter | inhibition, % at 3.6 µM | 360,000 tested, 0.17% active | AID 588352, 2011;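 active means inhibition above a per-campaign cutoff, the mean of all compounds plus 3 SD, cut at about 60% in these data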;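 further: 0% = DMSO-treated cells and 100% = gossypol-treated cells at 36 µM; higher means less SRC3-driven luciferase light from the GAL4 reporter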
# COUP-TFII inh: NR2F2 transcriptional activity inhibitors, primary screen, cell-based, luciferase reporter, HEK293T, luminescence; COUP transcription factor 2 (Homo sapiens), P24468; HEK293T NGFI-A luciferase reporter; inhibition, % at 8.6 µM; 370,000 tested, 0.7% active; AID 686940, 2013;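 active means inhibition above a per-plate cutoff, mean inhibition of test wells between control levels plus 3 SD, cut at about 38% in these data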;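 further: cells cotransfected with COUP-TFII expression vector driving the NGFI-A reporter; 0% = median of COUP-TF2 test wells and 100% = reporter-only cells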
# NCOA1 inh: SRC1 coactivator transcriptional activity inhibitors, primary screen, cell-based, luminescence; inhibition, % at 3.6 µM; Nuclear receptor coactivator 1 (Homo sapiens), Q15788; AID 588354, 2011; 360,000 tested, 0.12% active; HEK293 GAL4-SRC1 luciferase reporter;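 active means inhibition above the campaign mean plus 3 SD, with each screening campaign given its own cutoff, cut at about 60% in these data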;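 further: 0% = DMSO treated cells and 100% = gossypol at 36 µM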
# Gli antag conf: Gli-SUFU pathway antagonists, confirmation, single concentration, luciferase luminescence, Sufu-KO-LIGHT cells; shares compounds with Gli-Sufu block; Gli luciferase reporter; inhibition, % at 5 µM; 2,500 tested, 40% active;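 active means mean inhibition at 5 µM reaching about 45%, limit read from the data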;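 further: plate controls were DMSO-treated cells for no effect and wells lacking cells for full effect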
# SufuKO cytotox: cytotoxicity in Sufu-KO-LIGHT cells, confirmation, cytotoxicity control for Gli-SUFU antagonist project, cell-based, ATP luminescence, single concentration; shares compounds with Gli-Sufu block; cytotoxicity, % at 5 µM; 2,500 tested, 32% active; AID 651994, 2013;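 active means mean cytotoxicity at 5 µM above about 25%, limit read from the data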;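 further: cells exposed to compound overnight for roughly 16 to 18 hours; plate controls were DMSO wells with cells for no effect and medium without cells for full effect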
# Wnt3a cs: Wnt3a reporter signal inhibition, confirmation, counter-screen for Gli-SUFU antagonist project, Wnt-LIGHT cells, luminescence, single concentration; 2,500 tested, 20% active; shares compounds with Gli-Sufu block; AID 651995, 2013; Wnt3a-driven luciferase reporter; inhibition, % at 6.25 µM;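 active means mean inhibition above about 25%, limit read from the data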
# * = called active by the depositor; / = no result given. Rows were chosen to be rich in hits. Some 1.3% of all compounds tested hit in one or more screens of this group.
SMILES,Gli-Sufu block,LRH-1 inv ag,SRC2 inh,SRC3 inh,COUP-TFII inh,NCOA1 inh,Gli antag conf,SufuKO cytotox,Wnt3a cs
CCC1(C)Cc2c(sc(NC(=S)NC(=O)c3ccccc3)c2C#N)CO1 (stereo not drawn),-11.4,-8.4,-12.7,-27.0,-11.2,-29.1,/,/,/
Oc1ccc(/C=N/Nc2nc(N3CCCC3)nc(N3CCCC3)n2)cc1O,63.9*,-9.7,-0.6,-23.2,-11.6,-12.1,51.3*,23.1,83.1*
Cc1[nH]c(=O)[nH]c(=O)c1CSc1nnc([C@@H](NC(=O)OC(C)(C)C)C(C)C)o1,6.7,-0.8,-16.7,0.8,9.1,7.2,/,/,/
O=S(=O)(NCc1ccccc1)c1ccc(S(=O)(=O)NCC2CCCO2)cc1 (stereo not drawn),25.6,15.5,-18.0,-4.1,-9.7,-11.2,/,/,/
COC(=O)[C@]12C[C@H](CC(=O)NCC34CC5CC(CC(C5)C3)C4)C(=O)N(Cc3ccco3)C1=C[C@H](COCc1ccccc1)O[C@@H]2C,/,/,-4.8,/,-15.3,/,/,/,/
CCn1c2c(c(=N)c3c1CCC3)CCCC2,4.4,-1.7,-10.6,-15.1,14.7,-2.2,/,/,/
Cc1ccc(-c2nnc(N3CCC(C)CC3)c3ccccc23)cc1C,55.0,1.6,9.7,-7.8,23.6,-4.0,20.6,3.4,26.7*
CCOc1ccc2c(c1)s/c(=N\S(=O)(=O)c1ccc(OC)cc1)n2C(F)F,54.9,6.4,14.7,-2.8,8.9,7.1,11.0,-0.8,-4.6
CCNc1nc(CSc2ccccc2)nc2sc(C)c(C)c12,68.9*,-20.9,-38.8,-18.9,-1.2,0.3,25.8,23.9,-26.9
C=CCNC(=O)c1ccccc1NC(=O)C1CCN(S(=O)(=O)c2ccc(SC)cc2)CC1,65.9*,8.1,3.1,13.7,-6.3,-11.1,9.6,5.4,-43.2
Cc1ccc(C(=O)c2cc([N+](=O)[O-])ccc2N2CCCCC2)c(C)c1,58.7*,23.4,6.1,22.3,-70.8,1.9,53.0*,60.1*,16.1
CC(C)n1c(NCCc2ccccc2)nc2c1c(=O)n(C)c(=O)n2C,51.0,-0.1,4.7,40.9,19.1,17.5,59.1*,37.8*,-5.1
O=C(CCC(=O)c1ccccc1)Nc1ccc(C(=O)O)cc1,98.8*,2.3,-8.7,9.8,15.0,0.8,19.1,7.3,6.4
CCCCNC(=S)N(C)/N=C/c1ccc2c(c1)OCO2,99.3*,-0.6,-1.9,11.2,-1.2,7.8,20.7,22.8,8.2
COc1ccccc1NC(=O)CN(c1ccccc1)S(=O)(=O)c1ccccc1,52.6,12.5,-3.1,5.1,-8.2,26.5,25.4,3.0,-10.2
C#Cc1ccc(NC(=O)C2(C)CCN2C(=O)C/C=C/c2ccccc2)cc1 (stereo not drawn),/,2.3,9.0,6.6,15.1,6.0,/,/,/
O=C(/C=C/c1ccc(O)cc1)c1ccccc1,-5.6,-22.2,-42.3,-14.9,-22.5,-44.1,/,/,/
CCN1CCN(Cc2ccc(NC(=O)c3ccc(C)c(NC(=O)c4nccn4C)c3)cc2C(F)(F)F)CC1,42.9,1.8,-2.4,-3.0,1.1,5.5,/,/,/
C=CCN1[C@H](CC(C)C)COc2cccc(N3CCSCC3)c2S1(=O)=O,/,/,-14.7,/,0.9,/,/,/,/
CCOc1ncccc1C(=O)Nc1cc(S(=O)(=O)N2CCCCC2)ccc1C,3.7,-7.3,-4.8,-10.8,-19.3,14.0,/,/,/
CCOc1ccccc1C1C2=C(COC2=O)Nc2cc3c(cc21)OCO3 (stereo not drawn),54.9,11.3,15.9,11.7,-44.1,-12.4,51.6*,62.2*,12.8
CCn1c(/C=C/Nc2ccccc2)[n+](CC)c2cc(Cl)c(Cl)cc21,66.1*,21.1,3.7,10.9,-9.2,6.7,60.7*,17.6,7.7
CCOc1ccc(CN(C)CC(=O)Nc2ccc3c(c2)CCC3)cc1OC,53.5,8.1,11.0,11.7,-1.0,-6.0,24.4,21.6,-30.2
Cc1cc(Nc2cccc(Cl)c2)nc(NCc2ccccc2)n1,73.8*,28.3,36.1,2.2,13.4,28.5,52.0*,31.9*,-8.9
CCn1c(=NC(=O)c2ccc(S(=O)(=O)N3CCOCC3)cc2)sc2cccc(OC)c21,52.2,-6.8,-9.7,-15.0,16.8,-11.1,35.2,20.5,-1.6
SMILES,Gli-Sufu block,LRH-1 inv ag,SRC2 inh,SRC3 inh,COUP-TFII inh,NCOA1 inh,Gli antag conf,SufuKO cytotox,Wnt3a cs
CCCCC(=O)NC(c1ccc(N(CC)CC)cc1)c1ccc2cccnc2c1O (stereo not drawn),93.5*,3.9,11.4,16.5,13.6,38.1,88.3*,43.8*,92.2*
CCOc1ccc(S(=O)(=O)N2CCCCC2)cc1NC(=O)c1cccnc1OCC,55.8*,4.9,16.4,-12.0,11.8,-3.3,27.7,18.6,-40.6
O=S(=O)(NCc1ccncc1)c1ccc(S(=O)(=O)NCC2CCCO2)cc1 (stereo not drawn),52.6,15.3,17.2,12.1,22.1,9.6,42.3,13.2,25.7*
O=C(N[C@@H]1C/C=C\C[C@H](CC(=O)N(CCO)Cc2ccccc2)C(=O)N[C@@H](Cc2c[nH]c3ccccc23)COC1=O)OCC1c2ccccc2-c2ccccc21,52.5,3.7,5.0,10.1,7.2,-12.9,56.8*,22.3,-29.9
CC1CN(CCCCOc2cccc(Oc3ccccc3)c2)CC(C)O1 (stereo not drawn),11.9,20.3,-6.8,10.6,10.0,-36.4,/,/,/
Cc1cccc(-n2ncc3c2CCCC3NC(=O)C2=CC(=O)CC(C)(C)O2)c1C (stereo not drawn),57.9*,17.1,-3.6,13.6,24.4,-18.5,21.3,31.2*,9.5
CCOc1ccc(OCc2ccc(C(=O)N/N=C(\C)c3ccccn3)cc2)cc1,82.7*,-70.0,-71.1,-35.1,-35.1,-96.3,90.8*,42.0*,72.0*
Cc1cc(N2CCOCC2)nc(-c2ccccc2O)n1,-7.9,-5.8,6.8,-17.4,-2.9,-38.2,/,/,/
C[N+]1(CC(=O)OC2CCCCCCCCCCC2)CCCC1,64.6*,17.6,24.0,0.6,-14.2,-25.5,55.9*,29.4*,-30.5
CCOc1ccccc1NC(=O)COC(=O)c1c(CC)noc1C,66.9*,3.4,-1.4,-25.9,23.7,6.9,24.2,8.6,0.6
O=C(Nc1cccc(C(=O)NC2CC2)c1)c1ccc(Cl)c(S(=O)(=O)N2CCOCC2)c1,-5.7,11.8,-5.2,-6.5,11.4,-5.2,/,/,/
O=C(c1nc2ccc(Cl)cn2c1CN1CCC(O)CC1)N1CCc2ccccc2C1,8.9,-9.1,-4.6,-12.2,-18.7,-37.9,/,/,/

# Source: PubChem
